An excerpt weighted towards active compounds, which were near 11% of everything screened.
AMA1 RON2 block = qHTS for Inhibitors of AMA1-RON; Towards Development of Antimalarial Drug Lead: Primary Screen | Plasmodium falciparum AMA1 (3D7) - RON2 peptide interaction | AlphaScreen AMA1-biotinylated RON2 peptide binding | Potency, µM (titrated, usually from 58.2 µM), without a hit: top-dose activity change, negative = inhibition, actives largely listed as inhibitors | actives 0.2% (n = 360,000) | AID 720542, 2013;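 note: 0% = vehicle wells and -100% = peptide control; nearly all actives have a fitted effect of over 45% in size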
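AMA1 (3D7) with his tag at 25 nM final met compounds first, then biotinylated RON2 peptide at 25 nM; detection used donor plus acceptor beads, 10 µg/mL apiece, read by AlphaScreen after 30 min at room temperature.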
Pf growth 48h = Primary qHTS for delayed death inhibitors of the malarial parasite plastid, 48 hour incubation | P. falciparum luciferase growth in erythrocytes, 48 h | Potency, µM (top dose mostly 28.7 µM), for inactives: top-dose activity change, negative = inhibition, usual class: inhibitors | actives 5.9% (n = 310,000); note: % is set by controls: 0 for no effect and ±100 for the full control effect
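In quantitative HTS format, infected erythrocytes bearing luciferase-reporter parasites were treated for a single generation at 37 C. Luminescence after adding detection reagent served as the growth measure.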
NS1 inh = qHTS Assay for Inhibitors of Influenza NS1 Protein Function; Potency, µM (titrated, usually from 46.1 µM), inactives show top-dose activity, positive = more growth; actives 0.4% (n = 270,000); AID 2326, 2010; calls by dose curve; note: actives are rising curves; nearly all actives have a fitted effect of over 50% in size
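Recovery from NS1-induced slow growth read by OD600 in budding yeast switched to galactose assay medium (pH 6.0, -URA) at 1:100 dilution. Compound 23 nl per well; the matching strain lacking NS1 serves as control.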
Sm TGR inh = qHTS Assay for the Inhibitors of Schistosoma Mansoni Peroxiredoxins; Schistosoma mansoni thioredoxin glutathione reductase (TGR), Q962Y6; purified TGR, DTNB reduction, TNB absorbance 405 nm; Potency, µM (highest dose often 114 µM), for inactives: top-dose activity change, negative = inhibition, hits mostly inhibitors; actives 3% (n = 360,000); AID 485364, 2010; note: % is set by controls: 0 for no effect and ±100 for the full control effect; nearly all actives have a fitted effect of over 60% in size
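Kinetic colorimetric format: TGR-catalysed, NADPH-driven DTNB reduction monitored via TNB absorbance. Enzyme dispensed at 20 nM; compound exposure 15 min at room temperature before reaction start.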
Pf growth 96h = Primary qHTS for delayed death inhibitors of the malarial parasite plastid, 96 hour incubation; P. falciparum luciferase reporter growth, 96 h; Potency, µM (top dose mostly 28.7 µM), without a hit: at the highest dose activity change, negative = inhibition, most hits filed as inhibitors; actives 6.9% (n = 320,000); AID 504834, 2011; note: % is set by controls: 0 for no effect and ±100 for the full control effect
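Two-generation exposure (96 h) targets delayed-death phenotype. Reporter parasites carrying integrated firefly luciferase, in red cells at 2% hematocrit and 0.05% parasitemia final, kept at 37 C, 5% CO2; luminescence loss indicates inhibition.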
An asterisk follows results filed as active; i = inactive; u = inconclusive; x = no result shown; ! = not confirmed by another sample; [ ] = another dose, or the depositor's remark. Unless noted, calls come from the whole dose curve; as a rule, active = well fitted curve in the direction sought with a large enough effect; inconclusive = small, poorly fitted or top-dose-only effect, or another doubt; inactive = no such curve, though single readings can be large; an effect the other way counts as inactive or inconclusive. Potency is the fitted concentration of half-maximal effect.

SMILES	AMA1 RON2 block	Pf growth 48h	NS1 inh	Sm TGR inh	Pf growth 96h
O=c1ccc2c(-c3ccccc3)c3ccc(O)cc3oc-2c1	-22%	x	-1%	8.9µM*	-8%
COc1ccc(CN(C)C(=O)CNC(=O)c2sc3ccccc3c2Cl)c(OC)c1	-3%	x	x	x	x
CC(C)[C@H]1C=C(C(=O)O)O[C@@H](OCCCCO)C1	58%	-1%	-7%	u	11%
CC(C)C(NC(=O)Cc1ccccc1[N+](=O)[O-])C(C)C	5%	-3%	-2%	-2%	12µM*
COc1ccc(N2C(=O)C3C4C=CC(CC4)C3C2=O)c([N+](=O)[O-])c1 (stereo not given)	-10%	8%	4%	3%	6%
CC1(C)CC2CC(C)(CN2/C=C2/CCCCC2=O)C1 (stereo not given)	-5%	u	0%	35µM*	-3%
CCOc1cc(C)c(C(C)C)cc1S(=O)(=O)N1CC(C)OC(C)C1 (stereo not given)	1%	13µM*	-32%	3%	x
O=C(Cn1cc2c(n1)CCCC2)NCc1ccccn1	134%	4%	-3%	-7%	34%
CS(=O)(=O)c1ccc(S(=O)CC(=O)OCc2ccccc2)c([N+](=O)[O-])c1 (stereo not given)	0%	-17%[5.75 µM]	x	2.5µM*	u
Cc1cc(C)c(N=Cc2c(O)c3ccccc3oc2=O)c(C)c1	7%	10µM*	-13%	0%	2%
CC(C)c1ccc(N2C(=O)CS(=O)(=O)C23C(=O)N(Cc2cccc(F)c2)c2ccccc23)cc1 (stereo not given)	x	x	x	1%	x
CN(C)c1ccc(CNC(=O)CN2C(=O)CSc3ccc(S(=O)(=O)N4CCCC4)cc32)cc1	x	x	x	-9%	x
CCOC(=O)c1cc(CC)sc1NC(=O)COc1ccccc1C	x	x	x	-4%	x
Cc1ccc([N+](=O)[O-])cc1NC(=O)C(C)NS(=O)(=O)c1ccc(F)cc1 (stereo not given)	10%	-17%	3%	-4%	14%
CCCNC(=O)c1c(N)n(CC2CCCO2)c2nc3ccccc3nc12 (stereo not given)	31%	-55%	-121%	-17%	u
COc1ccc([C@]23Cc4c(ccc5ccccc45)C(O2)C2=C(CCCC2=O)O3)cc1	x	18%[5.75 µM]	u	-57%[22.9 µM]	u
O=C(c1ccccc1)C1CN(Cc2ccccc2)CCC1(O)c1ccccc1 (stereo not given)	-1%	u	-4%	u	0%
Cc1ccc(C(=O)N2CCn3c(C)ccc3C2C)cc1 (stereo not given)	-5%	u	x	22µM*	14%
CCCC(=O)Nc1ccc(C(=O)NNC(=O)c2cccc([N+](=O)[O-])c2)cc1	1%	96%	-2%	13%	14%
O=C(c1ccc(S(=O)(=O)NCc2ccco2)cc1)N1CCN(c2ccc(F)cc2)CC1	-9%	u	x	-13%	u
O=C(Nc1cccc(Cl)c1)N1CCN(C2c3ccccc3-c3ccccc32)CC1	-7%	9.3µM*	2%	-21%	u
CCn1c(CC(=O)Nc2ccc(F)cc2)nnc1SCC(=O)Nc1nncs1	7%	2%	2%	9%	4%
CCOc1ccccc1N(CC(=O)Nc1ccccc1C(=O)N1CCOCC1)S(C)(=O)=O	-2%	3%	7%	3%	10µM*
CCN(CC)C(=O)CC(c1ccc2c(c1)OCO2)c1c(OC)cc(OC)c2ccc(=O)oc12 (stereo not given)	-7%	8.3µM*	-2%	-23%	10µM*
NNC(=O)CCn1c2ccccc2c2ccccc21	36%	14%	0%	8%	u
SMILES	AMA1 RON2 block	Pf growth 48h	NS1 inh	Sm TGR inh	Pf growth 96h
Cc1occc1-c1nnc(SCC(=O)N2CCOCC2)n1Cc1ccco1	5%	9%	-6%	u	0%
Cc1sc2nc(C3CC3)nc(NCCNS(=O)(=O)c3ccccc3)c2c1C	-4%	9.3µM*	-19%	4%	-12%
COc1ccc(C)cc1S(=O)(=O)N1CC(C)OC(C)C1 (stereo not given)	2%	34%	3%	-12%	12µM*
COC(=O)C1=C(c2ccc(F)cc2OCc2ccccc2)C[C@@H]2CC[C@H]1N2C(=O)NC1CC1	15%	u	x	-24%	u
O=C1CC(N2CCCN(C3CC(=O)N(c4ccc(F)cc4)C3=O)CC2)C(=O)N1c1ccc(F)cc1 (stereo not given)	26%	-2%	-139%	20µM*	-2%
CNC(=S)N1CCn2cccc2C1c1ccc(F)cc1 (stereo not given)	-5%	-14%	-3%	35µM*	u
O=C(NC(=S)N1CCN(c2nc(-c3ccccc3)cs2)CC1)c1cccnc1	10%	10µM*	17%	2%	u
Cc1cc(NC(=O)CSc2ccc3nnc(-c4ccc(Cl)cc4)n3n2)no1	2%	x	-8%	0%	20%
CS(=O)(=O)c1ccc2c(c1)sc1nc(=O)c(/C=C3/C=CC(=O)C(O)=C3)c(N)n12	-26%	16%	7%	45µM*	u
Cc1ccc(/C=N/Nc2cn[nH]c(=O)n2)o1	44%	35%	-7%	50%	11%
C=CCOC(=O)C1=C[C@H](c2ccc(C(F)(F)F)cc2)[C@@H](CCCO)[C@H](OCC)O1	5%	u	2%	-13%	9.3µM*
COc1cccc(NC(=O)CN(C)C(C)C(=O)Nc2ccc(S(=O)(=O)N3CCOCC3)cc2)c1 (stereo not given)	49%	5.2µM*	-45%	8%	4.7µM*
CCOC(=O)N1CCN(c2ccc3nnnn3n2)CC1	0%	x	1%	0%[11.4 µM]	2.1µM*
CCOc1ccccc1NC(=O)CNC(=O)c1nn(-c2ccc(OC)c(OC)c2)c(=O)c2ccccc12	-7%	13µM*	2%	-11%	u
Cn1c(=O)[nH]c(=O)c2c1nc(CN1CCN(c3ccc(F)cc3)CC1)n2CCCc1ccccc1	-6%	-15%	-10%	-2%	-8%
Cc1ccc(Nc2nc(CSc3nnc(-c4ccncc4)n3C)cs2)cc1	3%	50%	-8%	-10%	-14%
COC(=O)C[C@@H]1C=C[C@H](NC(=O)Nc2ccc(OC)cc2)[C@@H](CO)O1	1%	x	x	x	x
O=C(CN1CCC2(CC1)OCCO2)c1c[nH]c2ccccc12	-5%	8%	5%	u	-16%
O=C(Nc1ccccc1Cl)N1CCC2(CC1)Oc1ccccc1C(=O)N2Cc1ccc(F)cc1	x	x	x	0%	x
COc1ccc(CNC(=O)C[C@H]2C(=O)N(CCc3ccccc3)C[C@@H]2Cc2ccccc2)cc1	2%	11%	-19%	-8%	0%
C=CCOC(=O)C1=C[C@@H](c2ccc(C(F)(F)F)cc2)[C@H](CCCO)[C@@H](OCC)O1	3%	1.2µM*	7%	-18%	2.1µM*
CCc1cccc(C)c1NS(=O)(=O)c1cc2[nH]c(=O)c(=O)[nH]c2cc1C	x	x	x	3%	x
O=S(=O)(NCC(c1cccnc1)N1CCN(Cc2ccccc2)CC1)c1cc(F)ccc1F (stereo not given)	-7%	u	-4%	-22%	10µM*
Cc1cc(NS(=O)(=O)c2ccc(NC(=S)NC(=O)c3ccccc3)cc2)no1	15%	12%	23%	50µM*	u

Source: PubChem BioAssay
